For experiment [1], the system named is Escherichia coli Nissle 1917. Briefly: area under OmniLog respiration curve over 48 h (OmniLog units x h); higher = more growth / nutrient utilisation; extreme values may be limits of the assay. Particulars: incubation: 48 h, 37 °C.
Experiment [2] deals with Escherichia coli Nissle 1917. In words: DuctApe activity index of respiration/growth curve (0 no growth to 9 maximum) (index 0-9); higher = more growth / nutrient utilisation, active = 3 or more; extreme values may be limits of the assay. Particulars: incubation: 48 h, 37 °C.
[3] abbreviates: nutrient role: C-Source, carbohydrate.
The mark [4] stands for this setting: nutrient role: sole sulfur source (pyruvate carbon).
[5] abbreviates: nutrient role: C-Source, carboxylic acid.
Setting [6] is: nutrient role: sole nitrogen source (pyruvate carbon).
Setting [7] is: nutrient role: sole phosphorus source (pyruvate carbon).
[8] abbreviates: nutrient role: C-Source, alcohol.
Setting [9] is: nutrient role: C-Source, amino acid.

± gives the standard deviation of the averaged measurements.
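Wherever DuctApe activity index of respiration/growth curve (0 no growth to 9 maximum) is given: biolog PM4 phosphorus and sulfur plates, tetrazolium violet dye reduction read in the OmniLog every 15 min, kinetic curves scored by DuctApe, each plate run in triplicate.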

For `OC1OC[C@@H](O)[C@@H](O)[C@@H]1O` (stereo partly drawn) [D-Arabinose], in experiment [1] (setting [3]), the “area under OmniLog respiration curve” value is 2440 ± 230. The DuctApe activity index in experiment [2] (setting [3]) was 4 (active).

On to `NCCS(=O)O` [Hypotaurine], for which the “area under OmniLog respiration curve” value in experiment [1] (setting [4]) was determined as 7620 ± 90. Further, the DuctApe activity index in experiment [2] (setting [4]) is 8 (active).

Take `N[C@@H](CSCSC[C@H](N)C(=O)O)C(=O)O` [L-Djenkolic acid]: the “area under OmniLog respiration curve” value in experiment [1] (setting [4]) worked out at 7730 ± 190. The DuctApe activity index in experiment [2] (setting [4]) is 8 (active).

Consider `O=C(O)C[C@H](O)C(=O)O` [L-Malic acid], for which the “area under OmniLog respiration curve” value in experiment [1] (setting [5]) was found to be 8910 ± 230. Also, in experiment [2] (setting [5]), the DuctApe activity index is 8.67 (active).

With `NC(=O)C[C@@H](N)C(=O)O` [D-Asparagine], in experiment [1] (setting [6]), the “area under OmniLog respiration curve” value turned out to be 1420 ± 780. Further, the DuctApe activity index in experiment [2] (setting [6]) was 2.33 (inactive).

With `CSCC[C@H](N)C(=O)N[C@@H](C)C(=O)O`, in experiment [1] (setting [6]), the “area under OmniLog respiration curve” value came to 6410 ± 1200. In experiment [2] (setting [6]), the DuctApe activity index was 7 (active).

As to `CSCC[C@@H](N)C(=O)O` [D-Methionine], the “area under OmniLog respiration curve” value in experiment [1] (setting [4]) stood at 4590 ± 230. Also, the DuctApe activity index in experiment [2] (setting [4]) was 6.33 (active).

As to `O=P(O)(O)CP(=O)(O)O` [Methylene Diphosphonic acid], the “area under OmniLog respiration curve” value in experiment [1] (setting [7]) was found to be 618 ± 470. In addition, the DuctApe activity index in experiment [2] (setting [7]) is 0.667 (inactive).

Consider `N[C@@H](CS(=O)(=O)O)C(=O)O` [L-Cysteic acid], for which, in experiment [1] (setting [4]), the “area under OmniLog respiration curve” value amounted to 5920 ± 240. Also, in experiment [2] (setting [4]), the DuctApe activity index is 7 (active).

As for `O=CC(=O)O` [Glyoxylic acid], the “area under OmniLog respiration curve” value in experiment [1] (setting [5]) came to 5490 ± 480. For the same compound, the DuctApe activity index in experiment [2] (setting [5]) is 7 (active).

As to `N[C@@H](CSC[C@H](N)C(=O)O)C(=O)O` [Lanthionine], the “area under OmniLog respiration curve” value in experiment [1] (setting [4]) came out at 7490 ± 330. The DuctApe activity index in experiment [2] (setting [4]) was 8 (active).

For `OC[C@@H](O)[C@@H](O)[C@H](O)[C@H](O)CO` [D-Mannitol], the “area under OmniLog respiration curve” value in experiment [1] (setting [3]) was 7850 ± 650. In experiment [2] (setting [3]), the DuctApe activity index was 7.67 (active).

Regarding `COC(=O)C(C)=O` [Methylpyruvate], the “area under OmniLog respiration curve” value in experiment [1] (nutrient role: C-Source, ester) turned out to be 8530 ± 550. The DuctApe activity index in experiment [2] (nutrient role: C-Source, ester) was 8.33 (active).

For `O=C(O)[C@H](O)[C@@H](O)[C@H](O)[C@H](O)CO` [D-Gluconic acid], the “area under OmniLog respiration curve” value in experiment [1] (setting [5]) is 10300 ± 700. The DuctApe activity index in experiment [2] (setting [5]) was 9 (active).

In the case of `O=C(O)C(O)COP(=O)(O)O` [D-3-Phospho-Glyceric acid], in experiment [1] (setting [7]), the “area under OmniLog respiration curve” value was determined as 9300 ± 690. Moreover, the DuctApe activity index in experiment [2] (setting [7]) is 8.67 (active).

`N[C@@H](CCC(=O)N[C@@H](CS)C(=O)NCC(=O)O)C(=O)O` [Glutathione]: the “area under OmniLog respiration curve” value in experiment [1] (setting [4]) turned out to be 1690 ± 30. Further, the DuctApe activity index in experiment [2] (setting [4]) is 5 (active).

With `OC1OC[C@@H](O)[C@H](O)[C@H]1O` (stereo partly drawn) [D-Xylose], the “area under OmniLog respiration curve” value in experiment [1] (setting [3]) is 9160 ± 580. Further, the DuctApe activity index in experiment [2] (setting [3]) is 8.67 (active).

As for `O=C(O)Cc1cccc(O)c1` [m-Hydroxyphenyl Acetic acid], the “area under OmniLog respiration curve” value in experiment [1] (setting [5]) stood at 114 ± 120. Further, in experiment [2] (setting [5]), the DuctApe activity index is 0.667 (inactive).

Regarding `O=C(CO)[C@@H](O)[C@H](O)[C@@H](O)C(=O)O` [5-Keto-D-Gluconic acid], in experiment [1] (setting [5]), the “area under OmniLog respiration curve” value turned out to be 118 ± 140. The DuctApe activity index in experiment [2] (setting [5]) was 0 (inactive).

`CCCCN` [N-Butylamine]: the “area under OmniLog respiration curve” value in experiment [1] (setting [6]) was determined as 5.65 ± 1.6. In addition, the DuctApe activity index in experiment [2] (setting [6]) was 0 (inactive).

With `N[C@@H](C(=O)O)[C@@H](O)[C@H](O)[C@H](O)CO` [D-Glucosaminic acid], in experiment [1] (setting [5]), the “area under OmniLog respiration curve” value turned out to be 1010 ± 670. The DuctApe activity index in experiment [2] (setting [5]) is 2 (inactive).

As for `NCCS(=O)(=O)O` [Taurine], the “area under OmniLog respiration curve” value in experiment [1] (setting [4]) was 7830 ± 160. The DuctApe activity index in experiment [2] (setting [4]) is 8 (active).

Turning to `O=C[C@H](O)[C@H](O)[C@@H](O)CO` [L-Lyxose], the “area under OmniLog respiration curve” value in experiment [1] (setting [3]) came out at 2670 ± 880. In addition, the DuctApe activity index in experiment [2] (setting [3]) was 4.33 (active).

Regarding `Nc1ncnc2c1ncn2[C@@H]1O[C@H](CO)[C@@H](OP(=O)(O)O)[C@H]1O` [Adenosine 3`-Monophosphate], the “area under OmniLog respiration curve” value in experiment [1] (setting [7]) worked out at 9700 ± 640. Further, in experiment [2] (setting [7]), the DuctApe activity index was 9 (active).

For the compound `Oc1nc(O)c2nc(O)[nH]c2n1` [Uric acid], the “area under OmniLog respiration curve” value in experiment [1] (setting [6]) was 986 ± 490. Further, the DuctApe activity index in experiment [2] (setting [6]) is 2.33 (inactive).

For `C[C@H](N)C(=O)N[C@@H](Cc1cnc[nH]1)C(=O)O`, the “area under OmniLog respiration curve” value in experiment [1] (setting [6]) was found to be 6900 ± 1400. Also, in experiment [2] (setting [6]), the DuctApe activity index is 7.67 (active).

Take `C[C@H](O)C(=O)O` [L-Lactic acid]: the “area under OmniLog respiration curve” value in experiment [1] (setting [5]) amounted to 7880 ± 510. Also, the DuctApe activity index in experiment [2] (setting [5]) was 8 (active).

On to `OCC1OC(O)(CO)C(O)C1O` [D-Fructose], for which the “area under OmniLog respiration curve” value in experiment [1] (setting [3]) is 8740 ± 720. Further, in experiment [2] (setting [3]), the DuctApe activity index is 8.67 (active).

As to `O=C1O[C@H](CO)[C@@H](O)[C@H]1O` [D-Ribono-1,4-Lactone], the “area under OmniLog respiration curve” value in experiment [1] (setting [5]) was found to be 4.72. For the same compound, in experiment [2] (setting [5]), the DuctApe activity index is 0 (inactive).

As for `N[C@@H]1C(O)O[C@H](CO)[C@@H](O)[C@@H]1O` (stereo partly drawn) [D-Mannosamine], in experiment [1] (setting [6]), the “area under OmniLog respiration curve” value was found to be 1020 ± 700. In addition, the DuctApe activity index in experiment [2] (setting [6]) is 1.67 (inactive).

As to `CC(=O)C(=O)O` [Pyruvic acid], the “area under OmniLog respiration curve” value in experiment [1] (setting [5]) worked out at 9610 ± 520. In addition, in experiment [2] (setting [5]), the DuctApe activity index was 9 (active).

Regarding `N[C@@H](Cc1c[nH]c2ccccc12)C(=O)O` [L-Tryptophan], in experiment [1] (setting [6]), the “area under OmniLog respiration curve” value stood at 3670 ± 1500. In addition, the DuctApe activity index in experiment [2] (setting [6]) is 4.67 (active).

Take `Cc1cn([C@H]2C[C@H](OP(=O)(O)O)[C@@H](CO)O2)c(=O)[nH]c1=O` [Thymidine 3`-Monophosphate]: the “area under OmniLog respiration curve” value in experiment [1] (setting [7]) stood at 8940 ± 450. Further, the DuctApe activity index in experiment [2] (setting [7]) is 8.67 (active).

On to `O=CO` [Formic acid], for which, in experiment [1] (setting [5]), the “area under OmniLog respiration curve” value amounted to 112 ± 190. Also, the DuctApe activity index in experiment [2] (setting [5]) is 0.333 (inactive).

For the compound `NCCCC[C@@H](N)C(=O)O` [D-Lysine], the “area under OmniLog respiration curve” value in experiment [1] (setting [6]) is 23.1 ± 23. Further, in experiment [2] (setting [6]), the DuctApe activity index was 0.667 (inactive).

In the case of `OC[C@H]1O[C@H](OC[C@H]2O[C@H](O[C@]3(CO)O[C@H](CO)[C@@H](O)[C@@H]3O)[C@H](O)[C@@H](O)[C@@H]2O)[C@H](O)[C@@H](O)[C@H]1O` [D-Raffinose], in experiment [1] (setting [3]), the “area under OmniLog respiration curve” value came out at 6090 ± 450. For the same compound, the DuctApe activity index in experiment [2] (setting [3]) is 7 (active).

With `CC(O)CO` (stereo not drawn) [1,2-Propanediol], the “area under OmniLog respiration curve” value in experiment [1] (setting [8]) was 123 ± 100. In addition, the DuctApe activity index in experiment [2] (setting [8]) was 1.33 (inactive).

Consider `NCC(=O)N[C@@H](CC(=O)O)C(=O)O`, for which, in experiment [1] (setting [9]), the “area under OmniLog respiration curve” value amounted to 8800 ± 750. Moreover, the DuctApe activity index in experiment [2] (setting [9]) was 8.67 (active).

`NCCc1c[nH]cn1` [Histamine]: the “area under OmniLog respiration curve” value in experiment [1] (setting [6]) came to 5.03 ± 0.54. Besides, the DuctApe activity index in experiment [2] (setting [6]) was 0 (inactive).
